miR-122 inh = miR-122 sensor activation | 340,000 tested, 0.14% active | Huh7 psiCHECK-miR122 Renilla luciferase sensor, 48 h | activation, % at 12.5 µM | AID 623901;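 active = mean activation of 30% or more, with every replicate also reaching 30%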;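 note: 0% = median of neutral control wells and 100% = median of positive control wells; higher luciferase signal means stronger suppression of miR-122 activity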
Numbers without * were called inactive. Only a selection was taken, and hits are over-represented in it overall.

SMILES | miR-122 inh
COCC(=O)N(C)C[C@@H]1Oc2cc(-c3cccc(F)c3)ccc2S(=O)(=O)N([C@@H](C)CO)C[C@@H]1C | 2
COCC#Cc1cnc2c(c1)C(=O)N([C@@H](C)CO)C[C@H](C)[C@@H](CN(C)C(=O)Nc1ccc(OC)cc1)O2 | 4
CCC(=O)N(C)C[C@H]1Oc2cc(-c3cccnc3)ccc2S(=O)(=O)N([C@@H](C)CO)C[C@@H]1C | -7
Cc1ccc(-c2cnc3c(c2)C(=O)N([C@@H](C)CO)C[C@@H](C)[C@H](CN(C)C(=O)Cc2ccncc2)O3)cc1 | -6
C[C@H](CO)N1C[C@H](C)[C@H](CN(C)C(=O)Nc2ccc3c(c2)OCO3)Oc2cc(C#Cc3ccccc3)ccc2S1(=O)=O | 2
CCC(=O)Nc1ccc2c(c1)OC[C@H](C)NC[C@@H](C)[C@H](OC)CN(C)C2=O | 3
CCC(=O)N(C)C[C@@H]1Oc2ncc(C#C[C@@H](C)O)cc2C(=O)N([C@@H](C)CO)C[C@@H]1C | 0
CN1C(=O)c2cc(NC(=O)C3CC3)ccc2OC[C@@H]2O[C@H](CC(=O)NCCN3CCCC3)CC[C@H]21 | 45*
CCC(=O)Nc1ccc2c(c1)C(=O)N(C)C[C@H](OC)[C@@H](C)CN(Cc1ccccc1OC)[C@@H](C)CO2 | -4
CNC[C@@H]1Oc2cc(C#C[C@@H](C)O)ccc2S(=O)(=O)N([C@H](C)CO)C[C@H]1C | 5
CNC(=O)C[C@@H]1CC[C@@H]2[C@H](COc3ccc(NC(=O)NC(C)C)cc3C(=O)N2C)O1 | 53*
CC(C)NC(=O)N(C)C[C@H]1Oc2ncc(C3=CCCCC3)cc2C(=O)N([C@@H](C)CO)C[C@H]1C | -3
CCCNC(=O)N(C)C[C@H]1Oc2ncc(C#CCC(C)C)cc2C(=O)N([C@H](C)CO)C[C@@H]1C | -2
O=C(Nc1ccc(Cn2cccn2)cc1)c1ccc(COc2ccccc2Br)cc1 | 31*
C[C@H](CO)N1C[C@H](C)[C@@H](CN(C)C(=O)C2CC2)Oc2ncc(-c3cccnc3)cc2C1=O | 1
Cc1ccc(-c2ccc3c(c2)O[C@H](CN(C)C(=O)CC2CC2)[C@H](C)CN([C@@H](C)CO)S3(=O)=O)cc1 | 53*
COc1ccccc1-c1ccc2c(c1)O[C@@H](CN(C)C(C)=O)[C@H](C)CN([C@@H](C)CO)S2(=O)=O | 1
CCCCCCOc1ccc(/C(C)=N/NC2=NCCN2)cc1 | 65*
NCC12CC3CC(C1)CC(c1ccc(Br)cc1)(C3)C2 | 34*
C[C@H]1CN([C@@H](C)CO)S(=O)(=O)c2ccc(-c3ccccc3)cc2O[C@@H]1CN(C)C(=O)CC1CC1 | -33
C[C@H](O)C#Cc1ccc2c(c1)O[C@@H](CN(C)C)[C@H](C)CN([C@H](C)CO)S2(=O)=O | -5
C[C@@H](O)C#Cc1ccc2c(c1)O[C@@H](CN(C)C(=O)Cc1ccccn1)[C@@H](C)CN([C@@H](C)CO)S2(=O)=O | 3
C[C@H]1CN([C@@H](C)CO)S(=O)(=O)c2ccc(C#Cc3cccc(F)c3)cc2O[C@H]1CN(C)C(=O)CN1CCOCC1 | 1
Cc1ccccc1OCC(O)CNC1CCC(NCC(O)COc2ccccc2C)CC1 (stereo not given) | 31*
CCn1c(CCNC(=O)c2ccc(OC)cc2)nnc1SCC(=O)Nc1ccccc1F | -120
SMILES | miR-122 inh
COc1ccccc1-c1ccc2c(c1)O[C@@H](CN(C)S(=O)(=O)c1ccc(F)cc1)[C@@H](C)CN([C@@H](C)CO)S2(=O)=O | 36*
CO[C@@H]1CN(C)C(=O)c2cc(NC(=O)Cc3ccccc3)ccc2OC[C@@H](C)N(C)C[C@@H]1C | 2
C[C@@H]1CN([C@H](C)CO)C(=O)c2cc(-c3cccc(C#N)c3)cnc2O[C@@H]1CN(C)C(=O)C1CCCCC1 | 6
C[C@@H]1CN([C@@H](C)CO)C(=O)Cc2cc(NC(=O)NC3CCCCC3)ccc2O[C@H]1CN(C)Cc1ccncc1 | 3
COc1ccccc1-c1ccc2c(c1)O[C@H](CN(C)C(C)=O)[C@H](C)CN([C@H](C)CO)S2(=O)=O | -26
C[C@H](CO)N1C[C@H](C)[C@@H](CN(C)C(=O)C2CC2)Oc2cc(C#Cc3cccnc3)ccc2S1(=O)=O | -17
C[C@H](CO)N1C[C@H](C)[C@@H](CN(C)C(=O)Nc2ccccc2)Oc2ccc(NC(=O)Cc3ccccc3)cc2CC1=O | 0
CC(=O)N1[C@H](CNC(=O)C2CC2)[C@@H](c2ccc(-c3ccccc3)cc2)[C@@H]1CO | -200
CO[C@@H]1CN(C)C(=O)c2ccc(NS(=O)(=O)c3ccc(C)cc3)cc2OC[C@@H](C)N(C)C[C@H]1C | -1
COCC#Cc1ccc2c(c1)O[C@H](CN(C)C(=O)C1CCCCC1)[C@H](C)CN([C@@H](C)CO)S2(=O)=O | -10
CCCN(C)C[C@H]1Oc2ncc(C#CC3CCCCC3)cc2C(=O)N([C@H](C)CO)C[C@H]1C | 3
COCC(=O)N(C)C[C@@H]1Oc2cc(C#CC3CC3)ccc2S(=O)(=O)N([C@@H](C)CO)C[C@H]1C | -1
Cc1ccc(C2CN(C)C3(C(=O)Nc4ccccc43)C23COc2ccccc2C3=O)cc1 (stereo not given) | -295
CCCC(NS(=O)(=O)c1ccc(Br)cc1)C(=O)O (stereo not given) | 36*
CCCC(=O)Nc1ccc2c(c1)OC[C@H](C)N(C)C[C@H](C)[C@H](OC)CN(C)C2=O | -2
CO[C@H]1CN(C)C(=O)c2ccc(NS(=O)(=O)c3ccc(C)cc3)cc2OC[C@@H](C)N(C)C[C@H]1C | 2
C/C=C/c1cnc2c(c1)C(=O)N([C@H](C)CO)C[C@H](C)[C@@H](CN(C)S(=O)(=O)c1ccc(C)cc1)O2 | -17
C[C@@H]1CN([C@H](C)CO)C(=O)c2cc(-c3cccc(F)c3)cnc2O[C@H]1CN(C)CC1CCCC1 | 9
C[C@H](O)C#Cc1ccc2c(c1)O[C@@H](CN(C)C(=O)Cc1ccccn1)[C@@H](C)CN([C@@H](C)CO)S2(=O)=O | -7
CCCC#Cc1cnc2c(c1)C(=O)N([C@@H](C)CO)C[C@H](C)[C@@H](CN(C)C(=O)C1CC1)O2 | 5
C[C@H](CO)N1C[C@H](C)[C@H](CN(C)Cc2cncnc2)Oc2ncc(-c3cccc(F)c3)cc2C1=O | -32
C[C@@H]1CN([C@H](C)CO)S(=O)(=O)c2ccc(-c3ccccc3)cc2O[C@H]1CN(C)C(=O)CC1CC1 | -1
C/C=C/c1ccc([C@@H]2[C@@H](CN(C(=O)COC)C(C)C)N(C(C)=O)[C@H]2CO)cc1 | 50*
Cc1c(NC(=O)/C=C/c2cn(-c3ccccc3)nc2-c2ccccc2)c(=O)n(-c2ccccc2)n1C | 37*
C[C@@H]1CN([C@@H](C)CO)C(=O)c2cc(C#CC3CCCC3)cnc2O[C@H]1CN(C)C(=O)C1CCC1 | 1
SMILES | miR-122 inh
C[C@@H]1CN([C@@H](C)CO)S(=O)(=O)c2ccc(C#Cc3cccnc3)cc2O[C@H]1CN(C)CC1CCOCC1 | -9
C[C@@H]1CN([C@@H](C)CO)C(=O)c2cc(C#CC3(O)CCCC3)cnc2O[C@H]1CN(C)C(=O)Cc1ccccc1 | -4
CCC(=O)N(C)C[C@@H]1Oc2cc(-c3cccnc3)ccc2S(=O)(=O)N([C@@H](C)CO)C[C@H]1C | -19
COCC(=O)N(C)C[C@H]1Oc2cc(-c3cncnc3)ccc2S(=O)(=O)N([C@@H](C)CO)C[C@@H]1C | -3
COc1cc(/C=N/Nc2nc(Nc3ccc(C)cc3)nc(-n3nc(C)cc3C)n2)cc(OC)c1OC | 47*
O=C(NCCCN1CCN(Cc2ccccc2)CC1)c1nnc(Cc2c(F)cccc2Cl)o1 | -103

Source: PubChem
